From the supplement of paper PMC11732987, “Enantioselective OTUD7B fragment discovery through chemoproteomics screening and high-throughput optimisation” (Communications Chemistry, 2025)

Key:
Test in all cases: log2 ratio of Biotin-Ahx-Ub-VS probe labelling (fragment/DMSO); higher = less target engagement (more negative = stronger competition), active = hit call of the paper (q ≤ 0.05, log2 ratio ≤ -1)
Settings in all cases: compound concentration: 200 uM; treatment time: 3 h
OTUD6B = biological target: T1, OTUD6B (UniProt Q8N6M0)
T1 sequence (whole entry): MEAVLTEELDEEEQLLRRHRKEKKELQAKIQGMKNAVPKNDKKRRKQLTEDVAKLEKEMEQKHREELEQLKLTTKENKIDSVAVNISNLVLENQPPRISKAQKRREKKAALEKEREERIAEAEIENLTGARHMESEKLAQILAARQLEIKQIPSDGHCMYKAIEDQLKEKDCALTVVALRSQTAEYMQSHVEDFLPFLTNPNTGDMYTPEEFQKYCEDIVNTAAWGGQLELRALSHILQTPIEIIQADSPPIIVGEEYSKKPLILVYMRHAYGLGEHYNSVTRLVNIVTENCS
Summary of the method: (§1)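 Triplicate samples of HEK293T lysate, 495 µg each, received fragment at 200 µM or vehicle for 3 h, followed by Biotin-Ahx-Ub-VS (0.5 µM final) for 1 h. After NeutrAvidin enrichment of labelled DUBs and LysC/trypsin digestion, peptides were run by diaPASEF LC-MS/MS. The values are average log2 fragment/vehicle ratios from global-median-normalised Spectronaut label-free quantities, tested by unpaired t-test on proteins having ≥2 unique peptides.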

OTUD7B = biological target: T2, OTUD7B (UniProt Q6GQQ9)
T2 sequence (whole entry): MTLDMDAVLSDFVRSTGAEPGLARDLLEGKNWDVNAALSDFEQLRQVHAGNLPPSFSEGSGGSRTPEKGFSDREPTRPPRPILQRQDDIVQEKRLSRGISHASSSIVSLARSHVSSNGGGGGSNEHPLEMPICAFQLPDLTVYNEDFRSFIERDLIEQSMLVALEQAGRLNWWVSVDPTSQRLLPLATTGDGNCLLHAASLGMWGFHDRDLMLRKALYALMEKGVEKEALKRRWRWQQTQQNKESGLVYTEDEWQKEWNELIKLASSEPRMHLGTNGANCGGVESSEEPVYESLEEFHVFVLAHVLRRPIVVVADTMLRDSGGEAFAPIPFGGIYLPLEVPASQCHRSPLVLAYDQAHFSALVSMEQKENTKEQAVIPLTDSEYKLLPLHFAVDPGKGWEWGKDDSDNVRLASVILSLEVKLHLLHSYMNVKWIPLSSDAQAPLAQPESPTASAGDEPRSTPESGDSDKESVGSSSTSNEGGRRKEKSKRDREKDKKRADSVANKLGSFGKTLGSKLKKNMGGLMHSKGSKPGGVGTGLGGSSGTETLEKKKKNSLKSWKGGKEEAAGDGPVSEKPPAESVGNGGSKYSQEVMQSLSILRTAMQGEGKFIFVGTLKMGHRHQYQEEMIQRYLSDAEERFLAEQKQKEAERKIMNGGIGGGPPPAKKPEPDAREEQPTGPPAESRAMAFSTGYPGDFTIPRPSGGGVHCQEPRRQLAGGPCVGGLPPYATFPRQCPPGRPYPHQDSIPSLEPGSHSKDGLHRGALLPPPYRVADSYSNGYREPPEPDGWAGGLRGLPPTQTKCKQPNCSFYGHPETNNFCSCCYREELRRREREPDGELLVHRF
Summary of the method: as §1

PRPF8 = PRPF8 (UniProt Q6P2Q9)
Summary of the method: as §1

PSMD7 = biological target: T3, PSMD7 (UniProt P51665)
T3 sequence (whole entry): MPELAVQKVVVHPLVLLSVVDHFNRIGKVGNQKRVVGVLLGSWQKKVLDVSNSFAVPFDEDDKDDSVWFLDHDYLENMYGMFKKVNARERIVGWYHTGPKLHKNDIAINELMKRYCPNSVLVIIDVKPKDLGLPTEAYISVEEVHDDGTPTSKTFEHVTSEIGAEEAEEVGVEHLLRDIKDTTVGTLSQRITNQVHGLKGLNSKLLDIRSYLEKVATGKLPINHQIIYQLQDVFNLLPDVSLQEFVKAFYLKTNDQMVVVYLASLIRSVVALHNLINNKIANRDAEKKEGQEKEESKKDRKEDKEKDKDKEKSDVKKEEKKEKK
Summary of the method: as §1

UCHL1 = UCHL1 (UniProt P09936)
UCHL1, sequence (P09936 whole entry, looked up): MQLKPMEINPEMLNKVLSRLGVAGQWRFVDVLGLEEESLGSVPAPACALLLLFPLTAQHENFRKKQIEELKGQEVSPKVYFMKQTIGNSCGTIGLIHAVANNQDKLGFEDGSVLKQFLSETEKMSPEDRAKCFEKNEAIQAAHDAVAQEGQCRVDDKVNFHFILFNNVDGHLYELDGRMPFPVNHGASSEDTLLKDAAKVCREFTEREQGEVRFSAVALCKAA
Summary of the method: as §1

UCHL3 = biological target: T4, UCHL3 (UniProt P15374)
T4 sequence (whole entry): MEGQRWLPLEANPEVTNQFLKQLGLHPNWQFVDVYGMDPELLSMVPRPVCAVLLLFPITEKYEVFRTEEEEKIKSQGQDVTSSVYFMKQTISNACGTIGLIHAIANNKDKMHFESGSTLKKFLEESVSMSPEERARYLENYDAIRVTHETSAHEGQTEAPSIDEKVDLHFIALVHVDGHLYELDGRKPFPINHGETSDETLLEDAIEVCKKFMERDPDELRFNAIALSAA
Summary of the method: as §1

UCHL5 = biological target: T5, UCHL5 (UniProt Q9Y5K5)
T5 sequence (whole entry): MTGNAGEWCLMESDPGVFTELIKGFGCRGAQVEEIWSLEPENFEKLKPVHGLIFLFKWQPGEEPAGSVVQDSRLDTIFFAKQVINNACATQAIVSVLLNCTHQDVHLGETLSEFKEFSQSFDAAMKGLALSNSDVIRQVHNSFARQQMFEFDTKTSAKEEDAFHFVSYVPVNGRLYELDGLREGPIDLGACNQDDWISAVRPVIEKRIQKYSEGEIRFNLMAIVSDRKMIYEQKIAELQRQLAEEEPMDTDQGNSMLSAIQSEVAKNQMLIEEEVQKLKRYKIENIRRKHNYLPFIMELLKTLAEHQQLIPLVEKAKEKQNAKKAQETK
Summary of the method: as §1

USP10 = USP10 (UniProt Q14694)
USP10, sequence (Q14694 whole entry): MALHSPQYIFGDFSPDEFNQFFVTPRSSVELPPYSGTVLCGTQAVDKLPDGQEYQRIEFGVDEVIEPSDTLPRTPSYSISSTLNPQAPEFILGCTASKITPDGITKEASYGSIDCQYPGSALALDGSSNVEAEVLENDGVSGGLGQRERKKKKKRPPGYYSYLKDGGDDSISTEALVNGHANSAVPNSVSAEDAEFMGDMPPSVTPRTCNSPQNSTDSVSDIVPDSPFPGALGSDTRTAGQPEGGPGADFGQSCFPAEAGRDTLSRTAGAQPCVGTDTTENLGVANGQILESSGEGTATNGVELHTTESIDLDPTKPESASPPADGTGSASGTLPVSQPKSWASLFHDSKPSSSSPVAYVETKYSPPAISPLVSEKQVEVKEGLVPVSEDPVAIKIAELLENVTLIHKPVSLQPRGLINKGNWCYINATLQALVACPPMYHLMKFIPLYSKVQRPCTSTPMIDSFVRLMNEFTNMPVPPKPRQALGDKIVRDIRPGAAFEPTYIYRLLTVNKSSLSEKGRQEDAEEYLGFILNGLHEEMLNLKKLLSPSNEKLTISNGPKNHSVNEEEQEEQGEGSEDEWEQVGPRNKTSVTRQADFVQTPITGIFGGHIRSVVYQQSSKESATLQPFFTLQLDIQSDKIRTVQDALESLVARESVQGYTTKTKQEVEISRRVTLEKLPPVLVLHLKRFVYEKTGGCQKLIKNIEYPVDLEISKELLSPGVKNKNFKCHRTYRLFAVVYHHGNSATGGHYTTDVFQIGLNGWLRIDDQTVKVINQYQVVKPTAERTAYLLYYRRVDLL
Summary of the method: as §1

USP15 = biological target: T6, USP15 (UniProt Q9Y4E8)
T6 sequence (whole entry): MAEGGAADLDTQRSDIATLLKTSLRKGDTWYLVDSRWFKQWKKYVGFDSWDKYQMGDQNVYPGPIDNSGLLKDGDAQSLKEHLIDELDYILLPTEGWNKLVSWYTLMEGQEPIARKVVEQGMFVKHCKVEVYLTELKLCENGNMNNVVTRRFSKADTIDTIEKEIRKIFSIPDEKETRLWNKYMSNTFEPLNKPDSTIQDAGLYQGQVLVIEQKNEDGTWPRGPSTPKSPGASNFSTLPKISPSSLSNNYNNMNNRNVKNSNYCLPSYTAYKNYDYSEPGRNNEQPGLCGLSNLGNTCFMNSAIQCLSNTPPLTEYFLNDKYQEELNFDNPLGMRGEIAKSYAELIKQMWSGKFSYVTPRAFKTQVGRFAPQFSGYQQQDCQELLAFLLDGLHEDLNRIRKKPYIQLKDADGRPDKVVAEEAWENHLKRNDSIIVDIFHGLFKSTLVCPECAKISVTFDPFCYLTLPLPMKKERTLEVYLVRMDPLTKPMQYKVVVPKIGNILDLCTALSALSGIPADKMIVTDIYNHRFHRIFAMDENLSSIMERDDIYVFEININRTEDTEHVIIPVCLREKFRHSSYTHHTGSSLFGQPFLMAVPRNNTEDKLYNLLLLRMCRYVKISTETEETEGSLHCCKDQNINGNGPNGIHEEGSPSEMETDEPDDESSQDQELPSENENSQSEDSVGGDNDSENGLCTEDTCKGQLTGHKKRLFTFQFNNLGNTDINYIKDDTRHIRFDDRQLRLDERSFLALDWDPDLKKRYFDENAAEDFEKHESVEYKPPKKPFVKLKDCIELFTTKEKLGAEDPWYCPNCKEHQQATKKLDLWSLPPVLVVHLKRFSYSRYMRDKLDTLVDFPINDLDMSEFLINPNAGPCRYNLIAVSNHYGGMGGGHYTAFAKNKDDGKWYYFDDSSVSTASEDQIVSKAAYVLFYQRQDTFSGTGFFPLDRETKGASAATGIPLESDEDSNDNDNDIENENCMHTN
Summary of the method: as §1

USP16 = USP16 (UniProt Q9Y5T5)
USP16, sequence (Q9Y5T5 whole entry, looked up): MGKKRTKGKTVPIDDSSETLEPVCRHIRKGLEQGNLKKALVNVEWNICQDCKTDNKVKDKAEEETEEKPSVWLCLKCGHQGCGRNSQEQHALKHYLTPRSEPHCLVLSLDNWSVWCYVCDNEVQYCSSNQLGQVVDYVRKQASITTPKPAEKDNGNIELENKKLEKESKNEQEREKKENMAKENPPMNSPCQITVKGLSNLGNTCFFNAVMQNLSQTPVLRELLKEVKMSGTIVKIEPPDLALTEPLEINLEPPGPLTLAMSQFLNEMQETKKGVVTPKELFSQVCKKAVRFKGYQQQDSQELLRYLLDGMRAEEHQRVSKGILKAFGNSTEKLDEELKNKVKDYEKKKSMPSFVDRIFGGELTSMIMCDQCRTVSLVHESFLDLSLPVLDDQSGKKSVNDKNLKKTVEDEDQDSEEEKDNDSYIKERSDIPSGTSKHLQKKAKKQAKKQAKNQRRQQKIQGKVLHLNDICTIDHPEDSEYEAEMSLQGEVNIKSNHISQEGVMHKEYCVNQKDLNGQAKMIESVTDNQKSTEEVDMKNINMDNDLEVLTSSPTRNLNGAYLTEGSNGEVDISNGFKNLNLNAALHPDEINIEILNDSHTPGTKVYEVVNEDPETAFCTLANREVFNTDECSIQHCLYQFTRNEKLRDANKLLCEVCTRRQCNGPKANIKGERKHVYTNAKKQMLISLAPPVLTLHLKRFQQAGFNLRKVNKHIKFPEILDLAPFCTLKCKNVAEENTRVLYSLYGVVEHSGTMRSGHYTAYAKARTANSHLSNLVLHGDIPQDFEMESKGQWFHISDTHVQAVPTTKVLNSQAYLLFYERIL
Summary of the method: as §1

Measured: log2 ratio of Biotin-Ahx-Ub-VS probe labelling

Cc1ccccc1C1(CNC(=O)CCl)CCOCC1
active: UCHL1 -1.45
inactive: OTUD6B -0.054 | OTUD7B -0.293 | PRPF8 -0.0655 | PSMD7 -0.0606 | UCHL3 0.231 | UCHL5 -0.272 | USP10 -0.0236 | USP15 -0.102 | USP16 0.242
